From PubChem BioAssay (NCATS) come the findings set out here.

Records with an inconclusive call do not appear. A number with no mark means an inactive call. Calls of active or inactive are those of the source. Calls follow the shape of the dose curve; as a rule, active = well fitted cell-killing curve with a large enough effect; inconclusive = small, poorly fitted or top-dose-only effect, or effect the other way; inactive = no such curve, though single readings can be large or run the other way.
Potency is read from the fitted curve at half-maximal effect.

The nature of this assay: qHTS of pediatric cancer cell lines to identify multiple opportunities for drug repurposing: Confirmatory screen for MG 63 (6-TG R) cells (AID 1347119). Also: nearly all actives have a fitted effect of over 55% in size. The note with it: MG-63 (6-TG resistant) osteosarcoma viability; series mostly up to 45.9 µM; activity change, negative = cytotoxicity: at the top concentration. The text has this:
Drug repurposing or repositioning has been offered as a strategy for drug development in oncology programs. This approach has special potential for childhood cancers and other rare or orphan diseases, where the expected return on new drug development has been a disincentive to pharmaceuticals.
In this project we exploit the poly-pharmacology of drugs to discover new indications via phenotypic screening of a panel of 19 well-characterized cell lines derived from solid tumors seen in children and adolescents. The goal is to identify approved drugs with previously unrecognized anticancer properties that has the potential to reveal new mechanisms and biological processes involved in carcinogenesis or drug resistance. We employed a titration-based paradigm (quantitative high-throughput screening or qHTS), where all compounds were tested at multiple concentrations for their effect on cell viability. Concentration-response curves (CRCs) were derived directly from the primary screen, and both potency and efficacy values were used to identify compounds with robust bioactivity profiles. We screened the NIH Chemical Genomics Center (NCGC) Pharmaceutical Collection (NPC) and Mechanism Interrogation Plate (MIPE) small molecule collections of approved and investigational compounds against these cell lines; and measured metabolically active cells after 48 hours of compound treatment as a proxy for cell viability.
Assay Submitter: Nathalia J. Martinez, National Center for Advancing Translational Sciences, National Institutes of Health, Rockville, MD, USA; email: natalia.martinez@nih.gov
[1] Shen, M et al. Quantitative high-throughput phenotypic screening of pediatric cancer cell lines identifies multiple opportunities for drug repurposing. Oncotarget 2017 Dec 19;9(4):4758-4772. PMID 29435139.
The cells were obtained from University of North Carolina (UNC), Pediatric Preclinical Testing Program (PPT), and Coriell Institute (CI).
qHTS cell viability assay:
Cells were assayed in growth media at a density of 500-1,000 cells/well. Five microliters of cells were dispensed into 1,536-well, white, solid-bottom, TC-treated plates (Greiner Bio One) using a multidrop dispenser and incubated at 37 degrees C, 5% CO2, under a humidified atmosphere for 5 hours. Twenty-three nanoliters of compounds and controls (neutral control DMSO or positive control bortezomib at final concentration of 2.3 µM) were subsequently transferred by Kalypsys pintool. For primary screens, the MIPE collection was tested at 11-point dilutions (final concentrations range from 0.78 nM to 46 µM) and the NPC collection at 8-point dilutions (final concentrations range from 0.59 nM to 46 µM). Compounds tested in follow-up screens were assayed at 11-point dilutions. Cells were incubated for 48 hours, followed by addition of 3 µL of CellTiter-Glo (Promega). After a 15 min incubation at room temperature, samples were analyzed for luminescence intensity using a ViewLux High-throughput CCD imager equipped with clear filters.
A general note: qHTS replaces the single test concentration by a dilution series.
`CCN(CC)CCOc1ccc2c(c1)C(=O)c1cc(OCCN(CC)CC)ccc1-2`: the “activity change, negative = cytotoxicity” value is -10.7%.
For `CCN[C@@H]1C[C@H](N)[C@@H](OC2OC(CN)=CCC2N)[C@H](O)[C@H]1O[C@H]1OC[C@](C)(O)[C@H](NC)[C@H]1O` (stereo not given in full), the activity change, negative = cytotoxicity is -17.7% [at 0.556 µM].
With `C[C@@]12C(=O)OC(=O)[C@]1(C)C1CCC2O1`, the Potency was 2080 nM (active).
The same measure, in the same setting: as for `Nc1nc(Cl)nc2c1ncn2[C@@H]1O[C@H](CO)[C@@H](O)[C@@H]1F`, the figure is 522 nM (active).
Regarding `O=C(Oc1cccc2cccnc12)c1ccccc1`, the “activity change, negative = cytotoxicity” value is -30.9%.
Still for that read-out and setting: for `CCCCCCCCCCC[C@@H](C[C@@H]1OC(=O)[C@H]1CCCCCC)OC(=O)[C@H](CC(C)C)NC=O` the value was -15.2%.
`COc1ccc(C(=O)c2ccccc2)c(O)c1`: the “activity change, negative = cytotoxicity” value was -20.1%.
Same read-out and setting: as for `O=C(CCCN1CC=C(n2c(=O)[nH]c3ccccc32)CC1)c1ccc(F)cc1`, the figure is -13.7%.
For the compound `C[C@H]1O[C@@H](O[C@H]2CC[C@@]3(C)[C@H](CC[C@@H]4[C@@H]3C[C@@H](O)[C@]3(C)[C@@H](C5=CC(=O)OC5)CC[C@]43O)C2)C[C@H](O)[C@@H]1O[C@H]1C[C@H](O)[C@H](O[C@H]2C[C@H](O)[C@H](O[C@@H]3O[C@H](CO)[C@@H](O)[C@H](O)[C@H]3O)[C@@H](C)O2)[C@@H](C)O1`, the Potency is 293 nM (active).
Take `CCN1/C(=C/C=C/c2sc3ccccc3[n+]2CC)Sc2ccccc21`: the Potency is 465 nM (active).
